Here are results for 36 molecules from PubChem BioAssay (NCATS).

Records with an inconclusive call do not appear. Active and inactive are the calls of the source. The call rests on the fitted dose curve; in most records, active means well fitted inhibition curve with a large enough effect; inconclusive means small, poorly fitted or top-dose-only effect; inactive means no such curve, though single readings can be large or run the other way.
Potency means the concentration at half of the fitted maximal effect.

The first test in a line: qHTS Screen of the MIPE 4.0 Collection Against Ewings Sarcoma (RDES) (AID 1259252). Further: nearly all actives have a fitted effect of over 35% in size. The following applies: RD-ES Ewing sarcoma viability, CellTiter-Glo, 48 h; series mostly up to 45.8 µM. A digest of the protocol:
(§1)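 Cells plated in serum-containing RPMI (5% FBS) and treated with compound dilutions for 48 h. Readout luminescent viability; normalization relied on vehicle (no inhibition) and media-only columns (full inhibition).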
Take `C[C@@H]1C[C@H]2[C@@H]3CCC4=CC(=O)C=C[C@]4(C)[C@@]3(F)[C@@H](O)C[C@]2(C)[C@@]1(O)C(=O)CO`: the Potency entry was “inactive”.
The same measure, in the same setting: under `N#Cc1c(N(CC(=O)O)CC(=O)O)sc(C(=O)O)c1CC(=O)O` stands “inactive”.
The same measure, in the same setting: under `CCCCCCCCCCCCCC(=O)N[C@H](CO)[C@H](O)c1ccc([N+](=O)[O-])cc1` stands “inactive”; under `C=C1c2cccc(O)c2C(O)=C2C(=O)[C@@]3(O)C(O)=C(C(N)=O)C(=O)[C@@H](N(C)C)[C@@H]3[C@@H](O)[C@H]12`, 20.9 µM (active); under `CCC(=C(CC)c1ccc(O)cc1)c1ccc(O)cc1`, 23.5 µM (active).
The same measure, in the same setting: under `CN1C(=O)C[C@H](C(=O)N[C@@H](Cc2cnc[nH]2)C(=O)N2CCC[C@@H]2C(N)=O)NC1=O` stands 20.9 µM (active); under `CC1(C)[C@H]2CC[C@]3(C)[C@@H](C(=O)C=C4[C@@H]5C[C@@](C)(C(=O)O)CC[C@]5(C)CC[C@]43C)[C@@]2(C)CC[C@@H]1O`, “inactive”.
Turning to `CN1CCc2c(n(Cc3ccc(C(=O)NO)cc3)c3ccccc23)C1`, the Potency is 14.8 µM (active).
Take `Cc1[nH]c(C=C2C(=O)Nc3ccc(S(=O)(=O)N(C)c4cccc(Cl)c4)cc32)c(C)c1C(=O)N1CCN(C)CC1`: the Potency was 26.4 µM (active).
Consider `CCC(C)SSc1ncc[nH]1` (stereo unspecified), for which the Potency was 23.5 µM (active).
As to `O=C(O)C1=CC(O)C(O)[C@H](O)C1` (stereo partly specified), the Potency entry was “inactive”.
For `CC(=O)OCC(=O)[C@@]12OC(C)(C)O[C@H]1C[C@H]1[C@@H]3C[C@H](F)C4=CC(=O)C=C[C@]4(C)[C@@]3(F)[C@@H](O)C[C@@]12C`, the Potency result is “inactive”.
On the same count and under the same terms, under `CN(C)c1ccc(-c2nc3ncc(Cl)c(N4CCN(CC(=O)Nc5nccs5)CC4)c3[nH]2)cc1` stands 20.9 µM (active); under `CCCCC(F)(F)[C@@]1(O)CC[C@H]2[C@H](CC(=O)[C@@H]2CCCCCCC(=O)O)O1`, 2.64 µM (active); under `CC(C)CN(C[C@H](O)[C@H](Cc1ccccc1)NC(=O)O[C@H]1CCOC1)S(=O)(=O)c1ccc(N)cc1`, 16.6 µM (active).
Same read-out and setting: under `COc1cc(Cl)cn2c(-c3cccc(NC4CNC4)n3)cnc12` stands 26.4 µM (active); under `Cc1cc2nc3c(=O)[nH]c(=O)nc-3n(CC(O)C(O)C(O)CO)c2cc1C` (stereo unspecified), “inactive”.
Regarding `CN1CCN(c2ncc(-c3cc(Cl)cc(Cl)c3Cl)c(N)n2)CC1`, the Potency result is “inactive”.
The same measure, in the same setting: under `CC(NCCc1ccc(O)cc1)C(O)c1ccc(O)cc1` (stereo unspecified) stands “inactive”; under `NC(=O)c1ncn([C@@H]2O[C@H](CO)[C@@H](O)[C@@H]2O)n1`, “inactive”.
`CCCC1OC2C[C@@H]3[C@H]4CCC5=CC(=O)C=C[C@]5(C)[C@H]4C(O)C[C@]3(C)[C@]2(C(=O)CO)O1` (stereo partly specified): the Potency result was “inactive”.
Take `Nc1ncnc2c1ncn2[C@@H]1O[C@H](CO)[C@@H](O)[C@@H]1O`: the Potency is 16.6 µM (active).
With `COc1ccc(-c2nc3ccc(C4=NNC(=O)CC4C)cc3[nH]2)cc1` (stereo unspecified), the Potency result was “inactive”.
On to `C#CCN(C)CC1=Cc2ccccc2Oc2ccccc21`, for which the Potency entry is “inactive”.
On the same count and under the same terms, under `O=C(c1ccc(C(=O)N2CCC(N3CCCC3)CC2)c(Nc2ccccc2)c1)N1CCC(N2CCCC2)CC1` stands 16.6 µM (active); under `NS(=O)(=O)c1cc(Cl)c(Cl)c(S(N)(=O)=O)c1`, “inactive”; under `Cc1nn(Cc2ccccc2Cl)c(C)c1CN(C)CC(O)COc1ccc(Cl)cc1` (stereo unspecified), 23.5 µM (active).
On the same count and under the same terms, under `CC(C)c1onc(-c2c(Cl)cccc2Cl)c1COc1ccc(C=Cc2cccc(C(=O)O)c2)c(Cl)c1` stands “inactive”; under `CC1(C)C(N(O)C(=O)Nc2ccc(Cl)cc2)N(c2ccc(Cl)cc2)C(=O)N1CC(=O)NN=CC=Cc1ccc([N+](=O)[O-])o1` (stereo unspecified), 26.4 µM (active).
The same measure, in the same setting: under `COc1cc2nccc(Oc3ccc(NC(=O)Nc4cc(C)on4)c(Cl)c3)c2cc1OC` stands 2.35 µM (active); under `Nc1ccc(-c2ccc3ncc4ccc(=O)n(-c5cccc(C(F)(F)F)c5)c4c3c2)cn1`, 0.0148 µM (active).
Consider `COc1c(C)c2c(c(O)c1CC=C(C)CCC(=O)O)C(=O)OC2`, for which the Potency was 3.72 µM (active).
Still for that read-out and setting: under `CNC1[C@H](O)C(O[C@@H]2C(O)C(O[C@H]3O[C@H]([C@@H](C)NC)CC[C@H]3N)[C@@H](N)C[C@H]2N)OC[C@]1(C)O` (stereo partly specified) stands “inactive”.
As to `CC(C)=CCCC(C)=CCCC(C)=CCCC(C)=CCCC(C)=CCCC(C)=CCCC(C)=CCCC(C)=CCCC(C)=CCO`, the Potency entry was “inactive”.
The same measure, in the same setting: under `COc1cc([C@@H]2c3cc4c(cc3[C@@H](O[C@@H]3O[C@@H]5CO[C@@H](C)O[C@@H]5[C@H](O)[C@@H]3O)[C@H]3COC(=O)[C@H]23)OCO4)cc(OC)c1O` stands 1.05 µM (active).
Same read-out and setting: under `C[C@H]1[C@H](O)O[C@@H]2O[C@@]3(C)CC[C@@H]4[C@H](C)CC[C@@H]1[C@@]24OO3` stands 3.32 µM (active).

Another test is described as follows: qHTS Screen of the MIPE 4.0 Collection Against Ewings Sarcoma (TC71) (AID 1259253). Further: nearly all actives have a fitted effect of over 40% in size. The following applies: TC71 Ewing sarcoma viability, CellTiter-Glo, 48 h; series mostly up to 45.8 µM. A digest of the protocol:
as §1
(In general: qHTS replaces the single test concentration by a dilution series.)
Regarding `C[C@@H]1C[C@H]2[C@@H]3CCC4=CC(=O)C=C[C@]4(C)[C@@]3(F)[C@@H](O)C[C@]2(C)[C@@]1(O)C(=O)CO`, the Potency entry is “inactive”.
On the same count and under the same terms, under `N#Cc1c(N(CC(=O)O)CC(=O)O)sc(C(=O)O)c1CC(=O)O` stands “inactive”; under `CCCCCCCCCCCCCC(=O)N[C@H](CO)[C@H](O)c1ccc([N+](=O)[O-])cc1`, “inactive”; under `C=C1c2cccc(O)c2C(O)=C2C(=O)[C@@]3(O)C(O)=C(C(N)=O)C(=O)[C@@H](N(C)C)[C@@H]3[C@@H](O)[C@H]12`, 20.9 µM (active).
Same read-out and setting: under `CCC(=C(CC)c1ccc(O)cc1)c1ccc(O)cc1` stands 26.4 µM (active); under `CC1(C)[C@H]2CC[C@]3(C)[C@@H](C(=O)C=C4[C@@H]5C[C@@](C)(C(=O)O)CC[C@]5(C)CC[C@]43C)[C@@]2(C)CC[C@@H]1O`, “inactive”.
On the same count and under the same terms, under `CN1CCc2c(n(Cc3ccc(C(=O)NO)cc3)c3ccccc23)C1` stands 18.7 µM (active).
`Cc1[nH]c(C=C2C(=O)Nc3ccc(S(=O)(=O)N(C)c4cccc(Cl)c4)cc32)c(C)c1C(=O)N1CCN(C)CC1`: the Potency was 26.4 µM (active).
Still for that read-out and setting: under `CCC(C)SSc1ncc[nH]1` (stereo unspecified) stands 26.4 µM (active).
On the same count and under the same terms, under `O=C(O)C1=CC(O)C(O)[C@H](O)C1` (stereo partly specified) stands “inactive”.
The same measure, in the same setting: under `CC(=O)OCC(=O)[C@@]12OC(C)(C)O[C@H]1C[C@H]1[C@@H]3C[C@H](F)C4=CC(=O)C=C[C@]4(C)[C@@]3(F)[C@@H](O)C[C@@]12C` stands “inactive”; under `CN(C)c1ccc(-c2nc3ncc(Cl)c(N4CCN(CC(=O)Nc5nccs5)CC4)c3[nH]2)cc1`, 18.7 µM (active); under `CCCCC(F)(F)[C@@]1(O)CC[C@H]2[C@H](CC(=O)[C@@H]2CCCCCCC(=O)O)O1`, 2.96 µM (active).
As for `CC(C)CN(C[C@H](O)[C@H](Cc1ccccc1)NC(=O)O[C@H]1CCOC1)S(=O)(=O)c1ccc(N)cc1`, the Potency was 18.7 µM (active).
The same measure, in the same setting: under `COc1cc(Cl)cn2c(-c3cccc(NC4CNC4)n3)cnc12` stands 23.5 µM (active); under `Cc1cc2nc3c(=O)[nH]c(=O)nc-3n(CC(O)C(O)C(O)CO)c2cc1C` (stereo unspecified), 26.4 µM (active); under `CN1CCN(c2ncc(-c3cc(Cl)cc(Cl)c3Cl)c(N)n2)CC1`, 16.6 µM (active).
Take `CC(NCCc1ccc(O)cc1)C(O)c1ccc(O)cc1` (stereo unspecified): the Potency entry was “inactive”.
Same read-out and setting: under `NC(=O)c1ncn([C@@H]2O[C@H](CO)[C@@H](O)[C@@H]2O)n1` stands “inactive”; under `CCCC1OC2C[C@@H]3[C@H]4CCC5=CC(=O)C=C[C@]5(C)[C@H]4C(O)C[C@]3(C)[C@]2(C(=O)CO)O1` (stereo partly specified), 13.2 µM (active); under `Nc1ncnc2c1ncn2[C@@H]1O[C@H](CO)[C@@H](O)[C@@H]1O`, 6.62 µM (active).
The same measure, in the same setting: under `COc1ccc(-c2nc3ccc(C4=NNC(=O)CC4C)cc3[nH]2)cc1` (stereo unspecified) stands “inactive”; under `C#CCN(C)CC1=Cc2ccccc2Oc2ccccc21`, “inactive”; under `O=C(c1ccc(C(=O)N2CCC(N3CCCC3)CC2)c(Nc2ccccc2)c1)N1CCC(N2CCCC2)CC1`, 7.43 µM (active).
With `NS(=O)(=O)c1cc(Cl)c(Cl)c(S(N)(=O)=O)c1`, the Potency result was “inactive”.
As to `Cc1nn(Cc2ccccc2Cl)c(C)c1CN(C)CC(O)COc1ccc(Cl)cc1` (stereo unspecified), the Potency is 23.5 µM (active).
On the same count and under the same terms, under `CC(C)c1onc(-c2c(Cl)cccc2Cl)c1COc1ccc(C=Cc2cccc(C(=O)O)c2)c(Cl)c1` stands 18.7 µM (active); under `CC1(C)C(N(O)C(=O)Nc2ccc(Cl)cc2)N(c2ccc(Cl)cc2)C(=O)N1CC(=O)NN=CC=Cc1ccc([N+](=O)[O-])o1` (stereo unspecified), 18.7 µM (active).
The same measure, in the same setting: under `COc1cc2nccc(Oc3ccc(NC(=O)Nc4cc(C)on4)c(Cl)c3)c2cc1OC` stands 2.64 µM (active); under `Nc1ccc(-c2ccc3ncc4ccc(=O)n(-c5cccc(C(F)(F)F)c5)c4c3c2)cn1`, 0.0083 µM (active).
On the same count and under the same terms, under `COc1c(C)c2c(c(O)c1CC=C(C)CCC(=O)O)C(=O)OC2` stands 2.35 µM (active); under `CNC1[C@H](O)C(O[C@@H]2C(O)C(O[C@H]3O[C@H]([C@@H](C)NC)CC[C@H]3N)[C@@H](N)C[C@H]2N)OC[C@]1(C)O` (stereo partly specified), “inactive”; under `CC(C)=CCCC(C)=CCCC(C)=CCCC(C)=CCCC(C)=CCCC(C)=CCCC(C)=CCCC(C)=CCCC(C)=CCO`, “inactive”.
Turning to `COc1cc([C@@H]2c3cc4c(cc3[C@@H](O[C@@H]3O[C@@H]5CO[C@@H](C)O[C@@H]5[C@H](O)[C@@H]3O)[C@H]3COC(=O)[C@H]23)OCO4)cc(OC)c1O`, the Potency is 0.59 µM (active).
For the molecule `C[C@H]1[C@H](O)O[C@@H]2O[C@@]3(C)CC[C@@H]4[C@H](C)CC[C@@H]1[C@@]24OO3`, the Potency was 1.48 µM (active).
